This passage reports outcome and AC50 results from PubChem BioAssay (EPA / NIEHS).

By AC50 is commonly meant the concentration at which the activity in the assay is half-maximal.

SMILES strings stand for the structures. Inconclusive results are not listed. The source made the active and inactive calls. The calls were made as follows: active = hit-call score of the fitted dose curve at least 0.9, where 1 is the maximum; inconclusive = response in the unintended direction; inactive = score below 0.9.

The target of one assay is PGR (gene 5241) (UniProt P06401). Briefly: TOX21_PR_LUC_Followup_Antagonist: Tox21 HEK293 Progesterone Receptor (PR) Antagonism Luciferase Follow-Up Assay (AID 2283938).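 Also: curve fitted upward as signal gain over DMSO baseline despite antagonist label.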 An excerpt: TOX21_PR_LUC_Followup is a secondary assay for specificity for the TOX21_PR_BLA_Agonist assay. To differentiate true PR agonists from cytotoxic substances, this follow up assay is multiplexed with a cell viability assay.TOX21_PR_LUC_Followup_Antagonist is one of one assay component(s) measured or calculated from the TOX21_PR_LUC_Followup assay. It is designed to make measurements of luciferase induction, a form of inducible reporter, as detected with bioluminescence signals by CellTiter-Glo Luciferase-coupled ATP quantitation technologyData from the assay component TOX21_PR_LUC_Followup_Antagonist was analyzed into 1 assay endpoint. This assay endpoint, TOX21_PR_LUC_Followup_Antagonist, was analyzed in the positive analysis fitting direction relative to DMSO as the negative control and baseline of activity. Using a type of inducible reporter, gain-of-signal activity can be used to understand changes in the reporter gene as they relate to the gene NR3C3. Furthermore, this assay endpoint can be referred to as a primary readout, because the performed assay has only produced 1 assay endpoint. To generalize the intended target to other relatable targets, this assay endpoint is annotated to the nuclear receptor target family, where the subfamily is steroidal.
PGR (gene 5241), sequence (P06401 whole entry, looked up): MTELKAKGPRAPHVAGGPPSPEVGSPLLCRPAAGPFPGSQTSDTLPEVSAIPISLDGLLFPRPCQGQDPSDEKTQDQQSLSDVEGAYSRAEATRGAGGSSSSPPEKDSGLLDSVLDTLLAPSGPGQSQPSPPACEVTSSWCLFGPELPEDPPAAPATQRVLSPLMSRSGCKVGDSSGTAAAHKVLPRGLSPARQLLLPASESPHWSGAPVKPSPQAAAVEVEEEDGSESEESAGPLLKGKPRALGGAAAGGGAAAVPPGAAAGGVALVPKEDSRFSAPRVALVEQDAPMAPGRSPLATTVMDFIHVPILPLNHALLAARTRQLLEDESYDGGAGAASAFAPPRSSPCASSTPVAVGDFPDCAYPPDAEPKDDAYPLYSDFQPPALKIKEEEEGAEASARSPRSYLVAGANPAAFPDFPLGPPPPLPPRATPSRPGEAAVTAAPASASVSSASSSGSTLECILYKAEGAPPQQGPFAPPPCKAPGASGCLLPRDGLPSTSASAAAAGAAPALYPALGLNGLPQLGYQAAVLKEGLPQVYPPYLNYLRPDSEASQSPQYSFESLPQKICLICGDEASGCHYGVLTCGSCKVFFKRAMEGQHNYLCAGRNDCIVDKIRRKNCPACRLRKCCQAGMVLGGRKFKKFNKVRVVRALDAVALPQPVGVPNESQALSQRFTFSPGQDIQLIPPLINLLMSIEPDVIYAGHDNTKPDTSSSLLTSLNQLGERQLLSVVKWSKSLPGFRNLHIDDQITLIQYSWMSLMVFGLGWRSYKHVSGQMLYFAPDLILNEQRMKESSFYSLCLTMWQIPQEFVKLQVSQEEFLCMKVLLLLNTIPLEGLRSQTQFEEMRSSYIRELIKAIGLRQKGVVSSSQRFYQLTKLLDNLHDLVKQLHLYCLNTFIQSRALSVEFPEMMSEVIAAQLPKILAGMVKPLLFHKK
Quality Control Precautions: Maintain cells below 85-90% confluence in culture medium. For assay purpose, the cells should be cultured in assay medium with 10% charcoal stripped FBS for 5 days with alternate day medium changed to fresh medium. Especially while in assay culture, the cells should not reach more than 85% confluence as they would become harder to detach if they reach over confluence.Assay Protocol: HEK293-PR-A-luc cells were dispensed at 3,000 cells/5 uL/well of culture medium into white wall/solid-bottom 1536-well plates using a Multidrop Combi (ThermoFisher Scientific, Waltham, MA) dispenser. After the assay plates were incubated at 37C and […] for 5 h, 23 nL of compounds dissolved in DMSO, positive controls or DMSO only was transferred to the assay plate by a Pintool station (Kalypsys, San Diego, CA). The plates were incubated at 37C and […] for 16 h. Then 4 uL of ONE-Glo reagent (Promega, Madison, WI) was added to each plate using a BioRAPTR Flying Reagent Dispenser (FRD) workstation (Beckman Coulter, Indianapolis, IN, USA) and luminescence was quantified on a ViewLux (PerkinElmer, Shelton, CT) plate reader after 30 min incubation at room temperature.
As to `C[C@]12CCC(=O)C=C1CC[C@@H]1[C@@H]2C(=O)C[C@@]2(C)[C@H]1CC[C@]2(O)C(=O)CO`, the result was inactive.

In the case of `CCC(=O)Oc1ccc(/C(CC)=C(\CC)c2ccc(OC(=O)CC)cc2)cc1`, the AC50 is 16.5 µM (active).

On to `CCOC(=O)c1ccccc1C(=C1C=C(Br)C(=O)C(Br)=C1)c1cc(Br)c(O)c(Br)c1`, for which the AC50 is 28.9 µM (active).

As to `Nc1ccc(-c2ccc(F)cc2)cc1`, the compound was called inactive.

Take `Cc1ccc(C(C)c2ccc(C)c(C)c2)cc1C`: the call was inactive.

Consider `CC(C)(c1cc(Br)c(OCCO)c(Br)c1)c1cc(Br)c(OCCO)c(Br)c1`, for which the AC50 is 12.8 µM (active).

As for `CC(=O)[C@H]1[C@H](C#N)C[C@H]2[C@@H]3CC=C4C[C@@H](O)CC[C@]4(C)[C@H]3CC[C@@]21C`, the compound was classed as inactive.

For `COc1ccc(C(Cl)=C(c2ccc(OC)cc2)c2ccc(OC)cc2)cc1`, the AC50 is 8.88 µM (active).

`C#CC1(O)CC[C@H]2[C@@H]3CCC4=CCCC[C@@H]4[C@H]3CC[C@@]21C` (some centres not stated): the AC50 was 23.9 µM (active).

Test system in the next assay: not listed separately
Briefly: TOX21_PR_LUC_Followup_Antagonist_viability: Viability Assessment in the Tox21 HEK293 Progesterone Receptor (PR) Antagonism Luciferase Follow-Up Assay (AID 2283940). The method in brief:
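Multiplexed viability counter-screen: after 5 days in charcoal-stripped-FBS medium, HEK293-PR-A-luc cells are plated, pinned with DMSO-dissolved compounds for 16 h at 37C, and ATP content is quantified luminescently via CellTiter-Glo.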
Consider `CCC(=O)Oc1ccc(/C(CC)=C(\CC)c2ccc(OC(=O)CC)cc2)cc1`, for which the compound was classed as inactive.

Regarding `CCOC(=O)c1ccccc1C(=C1C=C(Br)C(=O)C(Br)=C1)c1cc(Br)c(O)c(Br)c1`, the call was inactive.

As for `C[C@]12C=CC(=O)C=C1CC[C@@H]1[C@@H]2[C@@H](O)C[C@@]2(C)[C@H]1CC[C@]2(O)C(=O)CO`, the call was inactive.

As for `Nc1ccc(-c2ccc(F)cc2)cc1`, the compound was classed as inactive.

Take `Cc1ccc(C(C)c2ccc(C)c(C)c2)cc1C`: the compound was classed as inactive.

Consider `CC(C)(c1cc(Br)c(OCCO)c(Br)c1)c1cc(Br)c(OCCO)c(Br)c1`, for which the compound was called inactive.

With `COc1ccc(C(Cl)=C(c2ccc(OC)cc2)c2ccc(OC)cc2)cc1`, the compound was classed as inactive.

For `C#CC1(O)CC[C@H]2[C@@H]3CCC4=CCCC[C@@H]4[C@H]3CC[C@@]21C` (some centres not stated), the call was inactive.
